Laboratory results: PubChem BioAssay (NCATS)
Results filed as inconclusive are left out. Calls of active or inactive are those of the source. The call rests on the fitted dose curve; in most records, active means well fitted inhibition curve with a large enough effect; inconclusive means small, poorly fitted or top-dose-only effect; inactive means flat fitted curve, though single readings scatter.

Molecular target: Calcium and integrin-binding protein 1 (Homo sapiens) (UniProt Q99828)
Experiment: Primary qHTS for Identification of Calcium Integrin Binding Protein 1 (CIB1) Competitor (AID 1508620);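 further: GST tagged CIB1 binding a fluorescein labelled alphaIIb integrin peptide tracer; top concentration of the series differs between compounds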
Settings: CIB1-GST / FITC-alphaIIb peptide fluorescence polarization; series mostly up to 114 µM; activity change, negative = inhibition: at the top concentration
Source text: Assay Provider: Ulhas P. Naik, PhD Sidney Kimmel Medical College Thomas Jefferson University, Philadelphia, PA Primary function of platelets is to maintain hemostasis. At the site of vascular injury, platelets adhere to adhesive proteins such as collagen and von Willebrand factor. Adherent platelets are activated and generate soluble platelet agonists such as thrombin, ADP and thromboxane A2. Following exposure of circulating platelets to these agonists, results in platelet shape change, granule secretion and activation of platelet integrin alphaIIb-beta3. Ligand binding to activated integrin alphaIIb-beta3 triggers outside-in signaling, leading to platelet aggregation, stabilization of platelet plug, and clot retraction. Upon atherosclerotic plaque rupture also causes platelet plug formation, which underlies a number of cardiovascular diseases such as myocardial infraction and stroke. A number of anti-platelet drugs such as aspirin, clopidogrel, prasugrel, vorapaxar, and eptifibatide are currently available to prevent the thrombotic complications. However, these anti-platelet agents have several limitations including inherent variability in individual responses, developing resistance, and serious bleeding side effects. For these reasons they are not suitable for long-term protection. Based on the experiences with current anti-platelet drugs, it appears that the most useful therapeutic approach is to intersect the secondary responses such as integrin outside-in signaling or recruitment of platelets by TxA2 and secreted ADP. Compounds, which can largely preserve the primary hemostatic function of platelets but inhibit secondary response will be most desired therapeutic agents for treatment of cardiovascular disease. CIB1 is a calcium integrin binding protein, which specifically interact with the alphaIIb subunit of integrin alphaIIb-beta3. Binding of CIB1 to alphaIIb regulates the outside-in signaling in platelets, which is needed for thrombus stabilization and thrombus growth. […] Therefore, we propose that discovery of a small molecule that can prevent the association of CIB1 and alphaIIb-beta3 will be a potential anti-platelet agent that can block the thrombus formation without undue effect on hemostasis. Reference: [1] Naik MU, Nigam A, Manrai P, et al. CIB1 deficiency results in impaired thrombosis: the potential role of CIB1 in outside-in signaling through integrin alpha IIb beta 3. J Thromb Haemost.
PROTOCOL TABLES SEQUENCE No. (1, 2, 3, etc.); […] (e.g., Cells, Incubation, Reagent, etc.); VALUE and DESCRIPTION. 1; Reagent; 3 uL; Protein or buffer (4/3x) 2; Compound; 46 nL; Control inhibitor / compound library 3; Time; 15 min; Room temperature incubation 4; Reagent; 1 uL; Fluorescent labeled peptide (4x) 5; Time; 1000 rpm; Centrifuge 6; Time; 15 min; Room temperature incubation 7; Detection; Ex 480/ Em 540; ViewLux Fluorescence Read NOTES (numbers refer to sequence above) 1; Protein Mixture: C1B1-GST (final concentrations of 1 uM). […] 3; Room temperature incubation. 4; Fluorescent Labeled Peptide: FITC-aIIb (final concentration of 100 nM). Sequence of alphaIIb peptide: Acetyl-[…]-FITC (purity is 95.83%). 5; Centrifuge 1000 rpm (164 g) for 15 seconds. 6; Room temperature incubation. 7; ViewLux Fluorescent Polization Read: excitation = 480(20) / emission = 540(25) S and P; FITC Dichroic mirror.
On the % scale 0 is the no-effect control and ±100 the full control effect.

Calcium and integrin-binding protein 1 (Homo sapiens), sequence (Q99828 whole entry, looked up): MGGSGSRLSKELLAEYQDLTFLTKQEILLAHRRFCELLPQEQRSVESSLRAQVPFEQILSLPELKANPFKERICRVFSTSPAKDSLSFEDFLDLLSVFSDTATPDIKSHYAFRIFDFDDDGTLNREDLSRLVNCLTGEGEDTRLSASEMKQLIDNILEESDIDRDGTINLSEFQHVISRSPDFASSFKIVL

Row | Structure (SMILES) | activity change, negative = inhibition
1 | C=C(CCC1C(C)(O)CCC2C(C)(C)C(O)CCC12C)C(O)CO (stereo not given) | 2.18% [at 57.7 µM] (inactive)
2 | O=C1c2ccc(Nc3ccc(F)cc3F)cc2CCc2ccc(OCC(O)CO)cc21 (stereo not given) | -1.76% (inactive)
3 | CC[N+]1(C/C2=C/CCCCCC2)CCC(NC(=O)C2c3cc(Cl)ccc3Oc3ccc(Cl)cc32)CC1 (stereo not given) | 5.72% (inactive)
4 | COc1cc2ncnc(Oc3ccc(CC(=O)Nc4cnn(C(C)C)c4)cc3)c2cc1OC | 0.102% (inactive)
5 | C#CC(=O)N(c1ccc(OC)cc1OC)C(C(=O)NCC(=O)OCC)c1cccs1 (stereo not given) | 2.77% (inactive)
6 | CC(=O)OC1[C@H]2[C@@H](C[C@@H](C)[C@@H]3C=CC(=O)[C@@]13C)OC(=O)[C@@H]2C (stereo not given in full) | -2.05% (inactive)
7 | C=C1C(=O)O[C@H]2/C=C(/C)[C@@H](OC(C)=O)C/C=C(\C)C[C@@H](OC(=O)/C(=C/C)COC(=O)/C(=C/C)CO)[C@@H]12 | -4.52% [at 57.7 µM] (inactive)
8 | Cc1cccc(C#Cc2cc(F)cc(C#N)c2)n1 | 1.81% (inactive)
9 | Cc1ccc(C)c(NC(=O)[C@@H]2CCCN2S(=O)(=O)c2cccc3cccnc23)c1 | 2.51% (inactive)
10 | CCCCCCOC(=O)/N=C(\N)c1ccc(NCc2nc3cc(C(=O)N(CCC(=O)OCC)c4ccccn4)ccc3n2C)cc1 | -3.98% (inactive)
11 | CC(C)(C)c1ccc2c(c1)CC[C@H]2NC(=O)Nc1cccc2[nH]ncc12 | 3.67% (inactive)
12 | NC(=O)c1nc(Nc2ccccc2)sc1NC(=O)C1CCCCC1 | -1.63% (inactive)
13 | O=C(Nc1cccc2cccnc12)c1ccc(N2C(=O)[C@@H]3C4C=CC(C4)[C@@H]3C2=O)cc1 | -0.9% (inactive)
14 | CCNC1(C(N)=O)CN(c2nc(C)nc3c(-c4ccc(Cl)cc4)c(-c4ccccc4Cl)nn23)C1 | 3.18% (inactive)
15 | Nc1nc(Nc2ccc3c(c2)CCC(N2CCCC2)CC3)nn1-c1cc2c(nn1)-c1ccccc1CCC2 (stereo not given) | -4.13% (inactive)
16 | CC(C)=CCc1cc2c(cc1O)OC[C@H]1c3ccc(O)cc3O[C@@H]21 | -8.95% [at 57.7 µM] (inactive)
17 | COc1cccc(N2CCN(C3=Nc4c(F)cccc4[C@H](CC(=O)O)N3c3cc(C(F)(F)F)ccc3OC)CC2)c1 | -13.4% (inactive)
18 | O=C(Nc1ccc(-n2nc(C(F)(F)F)cc2C(F)(F)F)cc1)c1ccncc1F | 0.188% (inactive)
19 | C[C@H]1CC[C@@]2(OC1)O[C@H]1CC3[C@@H]4CC[C@@H]5C[C@@H](O[C@@H]6O[C@H](CO)[C@@H](O[C@@H]7O[C@H](CO[C@@H]8OC[C@@H](O)[C@H](O)[C@H]8O)[C@@H](O[C@@H]8O[C@H](CO)[C@H](O)[C@H](O)[C@H]8O)[C@H](O)[C@H]7O)[C@H](O)[C@H]6O)CC[C@]5(C)C4CC[C@]3(C)[C@H]1[C@@H]2C (stereo not given in full) | 5.09% [at 30.2 µM] (inactive)
20 | CNCCN1CCC(c2cc(CN(C)C(=O)c3cccc(Oc4ccccc4)c3)ccn2)CC1 | -3.27% [at 57.7 µM] (inactive)

Row | Structure (SMILES) | activity change, negative = inhibition
21 | Cn1cc(-c2cnn3c(N)c(Br)c(C4CCCNC4)nc23)cn1 (stereo not given) | 3.73% (inactive)
22 | CC[C@H]1OC(=O)[C@H](C)[C@@H](O[C@H]2C[C@@](C)(OC)[C@@H](O)[C@H](C)O2)[C@H](C)[C@@H](O[C@H]2O[C@H](C)C[C@H](N(C)C)[C@H]2O)[C@](C)(O)C[C@@H](C)C(=O)[C@H](C)[C@@H](O)[C@]1(C)O | 2.11% [at 57.7 µM] (inactive)
23 | CC(=O)NCc1cccc(OC[C@@H](O)CNCCc2ccc(NS(=O)(=O)c3ccccc3)cc2)c1 | 2.83% (inactive)
24 | Cc1ccc(C2(C(=O)N3CCC(n4nc(-c5ccccc5)oc4=O)CC3)CC2)cc1 | -0.168% (inactive)
25 | CC(C)NCCCn1c(Sc2cc3c(cc2I)OCO3)nc2c(N)ncnc21 | 0.429% (inactive)
26 | C=C1C(=O)O[C@@H]2[C@H]1CCC(C)=C(CCC(=O)O)[C@@]2(C)O | -4.13% (inactive)
27 | CC(=O)N[C@H]1[C@H](O[C@H]2CC[C@@]3(C)C(CC[C@]4(C)C3CC=C3C5CC(C)(C)CC[C@]5(C(=O)O)C(O)C[C@]34C)C2(C)C)O[C@H](CO[C@@H]2O[C@H](C)[C@H](O)[C@H](O)[C@H]2O[C@@H]2OC[C@@H](O)[C@H](O)[C@H]2O)[C@@H](O)[C@@H]1O (stereo not given in full) | -3.02% [at 30.2 µM] (inactive)
28 | Fc1ccc(-c2nc(-c3c(F)cccc3F)[nH]c2-c2ccncc2)cc1 | 3.84% (inactive)
29 | O=C(Nc1ccc(N2C(=O)[C@@H]3[C@H](C2=O)[C@@H]2C=C[C@H]3C2)c(Cl)c1)c1ccccn1 | 3.64% (inactive)
30 | O=C(NCC1CCN(Cc2cccc(Cl)c2)CC1)[C@@H]1CCCN(c2ncnc3c2nc2n3CCCC2)C1 | 4.3% (inactive)
31 | COc1ccc(CNc2nc(N(CCO)CCO)nc3c2ncn3C(C)C)cc1 | -4.22% (inactive)
32 | Cn1c(CO)c(-c2ccccc2)c2cc([N+](=O)[O-])ccc21 | -5.94% (inactive)
33 | COc1ccc(NC(=O)c2ccc(-c3ccc(C(=N)N)cc3C)cc2)cc1N1CCN(C)CC1 | -0.995% (inactive)
34 | CC#C[C@@H](CC(=O)O)c1ccc(OCc2cccc(-c3ccc(C(F)(F)F)cc3)c2)cc1 | 7.32% (inactive)
35 | C=C(C)[C@@H]1CC[C@]2(C(=O)O)CC[C@]3(C(=O)O)[C@H](CCC4[C@@]5(C)CCC(=O)C(C)(C)C5CC[C@]43C)C12 (stereo not given in full) | -0.507% [at 57.7 µM] (inactive)
36 | C=CC(=O)N1CCC(Oc2cc3c(Nc4ccc(Cl)c(Cl)c4F)ncnc3cc2OC)CC1 | 4.65% (inactive)
37 | CC1(C)CC[C@]2(C(=O)O)CC[C@]3(C)C(=CCC4[C@@]5(C)C[C@@H](O)[C@H](O)C(CO)(CO)C5CC[C@]43C)C2[C@@H]1O (stereo not given in full) | -7.01% [at 57.7 µM] (inactive)
38 | O=C(Nc1cccnn1)N1CCN(c2nccc(-c3ccc(F)c(F)c3)n2)CC1 | -5.74% [at 228 µM] (inactive)
39 | O=C(NCCCN1CCC2(CC1)OCc1ccccc12)[C@H]1CCCN1Cc1ccccc1 | -2.36% (inactive)
40 | C=C1C(=O)O[C@@H]2/C=C(\C)CC/C=C(\C)CC[C@@H]12 | -10.4% (inactive)
